Our source for the PBM binding z-score values is the supplement of paper PMC6555819.

For the test, the system named is VDR:RXRa (NR concentration 270 nM, RXRa partner concentration 90 nM). The test can be described thus: PBM binding z-score (relative to random genomic background probes); higher = stronger binding; sequences stand for … in GC…GCGATTGACAGCGTAGAATGAAGG
The protocol:
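Protein-binding microarray (Agilent 4x180K custom design, double-stranded 60-nt probes: 5' GC cap, 34-nt variable region, 24-nt constant primer region; full probe sequence given). Purified or IVT nuclear receptor:RXRα heterodimers (3:1 NR:RXRα, mostly 270:90 nM) or homodimers were incubated for 1 h in PBS with 2% milk and no ligand, then detected with Alexa488 antibodies. Fluorescence from o1-orientation probes (~5 replicates averaged) was converted to z-scores against 500 random hg19 background probes. Variable regions are seed direct-repeat (DR0–DR5) sites, all their single-nucleotide variants and half-site ablations.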
On to TCGTGTAGATCAACAGGAGGTTAAGAAAGATCGA, for which the PBM binding z-score is 0.314.
With ATCGAAAGATCGACGAGGTGAGTATACACCGTTT, the PBM binding z-score is 0.0445.
In the case of GATATAGGGTCAAGGCCAGAGTACGCGTATTGAT it was 4.5; in that of CCGACTGGGGCAAAGGTTGCCATACTCAGTACGA, 0.133.
Then ACTAGCAGACCAAGGGTCACTCAAGATTAGTCCG, with 2.58; and AGTCAAAGTTCATCTAGCTAACGTAAGATATGCT, with 4.35.
Sequence ACAGACAGGTGAGTGAAGGTAACTTAGCTGGACG displayed a PBM binding z-score of -0.357.
For the sequence ATCGATAGGTCGACGAGGTGAGTATACACCGTTT, the PBM binding z-score was determined as 2.96.
Then AGAACGAGGGCAAGCTGAGTTGATAGCAGAGTAG, with 1.37; and CCTCGGAGGACAACAGGAGGTAAGAGCTGCCAGA, with -0.357; and CCTACTGGGCAAAAGGTCATTGATTCCAATGCTC, with 4.44.
TCATATAGGTAATACCGGTGAAAGTCGGCATCTA came in with a PBM binding z-score of 0.463.
ACTAGTTGGTCAGCTGAGATCACACACAATTCGG: the PBM binding z-score was 0.193.
For TCTCGTAGATCAAGCAGGTTAAGAAAGCCTGAGT, the PBM binding z-score is -0.00505.
The sequence CGAACGAGGGCATTAGTTGATAGCAAATGCCGAT showed a PBM binding z-score of 0.658.
In the case of TCATATAGGTAAACAGGTTAAAGTCCGTAAGTTA it was 1.88; in that of GCTCGGAGGACAAGGTCAGAGCATTGTCCGTAGA, 1.5; in that of TAGCCTACGTCAGATCGGGCCAGTATACGCTATA, -0.713.
For the sequence GTACCAAGATGAATAGGTCGTTGATGAGTAGGCG, the PBM binding z-score was -0.0191.
The sequence CGAACTAGGTCCGAACAGGACAGTGAAGGATGAT displayed a PBM binding z-score of -0.576.
Then TCTTGCAGATCAAAGGTTAAGAAAGCCGAAGCCT, with 1.3; and AGAATGAGGTTATACGTAGATCAGGGGAGAAAGT, with 1.42; and ATCGAAAGGTCGGCGAGGTGAGTATACACCGTTT, with 4.48.
In the case of AATACAGGGTCACTACGCCAGAGTAGGTACGAAT it was 4.39; in that of CGTCCAAGGTCCTAGGAGGTCAGTGAAGACAGAT, 2.88; in that of CTCGTAAGGTCGTGCTCAGGTGAGTATACCAAAC, 2.61.
In the case of CTCCAAAGGTCGTGCTCAGGTGAGTATACCAAAC, the PBM binding z-score was 3.59.
Then CGAACTGGGTCAGAACAGGACAGTGAAGGATGAT, with 0.685; and ACTAGTTGGTCAGCTGAGGTCAAACACAATTCGG, with 4.9.
In the case of GCGACTGGGGCAACAGCAGGTTACCATAACTTAA it was -0.189.
In the case of ATATGTAGGTTAATGGTCATTCAGGTTGGTTCGC it was 1.32.
AGAATGAGGCTACCAAAGATCAGGGAAACGCTTG displayed a PBM binding z-score of -0.544.
In the case of GTGACTGGGGCAAAGCAGGTTACCATAAGGTTGG, the PBM binding z-score turned out to be 0.488.
In the case of CGAAGTAGGTCAAGGACAGTGAATCTCCGCACGC it was 1.52; in that of AGAACGAGGGCAATGAGTTGATGGCACGGGTGGC, 4.7.
In the case of TTACCAAGGTGAAGGTCCTTGATCCCTCTGTAGA, the PBM binding z-score came to 0.388.
Then CGTCCAAGGTTATAGGAGGTCAGTGAAGACAGAT, with 4.85; and TCTGCTAGGTCAACGATGATCAGCTAATCTGCTA, with 1.17.
In the case of CCTACTGGGCCATAAGGTCATTGATATCAACGTT it was 3.71.
Then TCTATTAGTTGAAGGGCAACGGACGAGTCCGTTT, with 1.06.
